33 molecules from PubChem BioAssay (NCATS) can be followed below.

The target of assay [1] is Ubiquitin carboxyl-terminal hydrolase 1 (Homo sapiens) (UniProt O94782). In words: Inhibitors of USP1/UAF1: Pilot qHTS (AID 504865; active means well fitted inhibition curve with a large enough effect; further: nearly all actives have a fitted effect of over 35% in size; further: potency means the concentration at half of the fitted maximal effect). The note with it: purified USP1/UAF1, Ub-rhodamine cleavage fluorescence; series mostly up to 114 µM. The method in brief: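 Deubiquitinase activity followed as kinetic rhodamine fluorescence release from 150 nM Ub-Rho. 1 nM USP1/UAF1 with compound, after 15 min room-temperature preincubation, in HEPES pH 7.8 buffer containing TCEP, EDTA, BSA and Tween-20.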
(Quantitative high-throughput screening tests each substance at several concentrations.)

Assay [2] deals with Glucocorticoid receptor (Homo sapiens) (UniProt P04150). Briefly: qHTS assay for small molecule agonists of glucocorticoid receptor signaling (AID 588532; active means well fitted curve in the direction sought with a large enough effect in the signal ratio, with a control signal flat; the % refers to the signal ratio;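 further: 100% = dexamethasone at 0.1 µM and 0% = DMSO only wells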). The note with it: HeLa MMTV-bla, beta-lactamase ratio, agonist, 18 h; stronger effect = higher value; percent of dexamethasone control, DMSO zero. The method in brief:
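Agonist-mode qHTS: GRE-driven beta-lactamase in HeLa cells exposed 18 h to titrated compounds (up to 92 uM), then CCF4 ratio read after 2 h at RT; Hill-fitted EC50, efficacy relative to 0.1 uM dexamethasone.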

Assay [3] deals with Vitamin D3 receptor (Homo sapiens) (UniProt P11473). In words: qHTS assay for small molecule agonists of vitamin D receptor signaling (AID 588543).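 Further: 0% = DMSO basal and 100% = reference agonist control.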 The following applies: HEK293T VDR-UAS-bla, beta-lactamase ratio, 16 h; series mostly up to 76.8 µM. The method in brief:
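Agonist-mode beta-lactamase reporter: HEK293T VDR-UAS-bla cells in charcoal-stripped 2% FBS, compound series 16 h 37 C, CCF4 2 h RT. EC50 from Hill fit, scaled against DMSO and 50 nM calcitriol control.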

Assay [4] deals with Estrogen receptor (Homo sapiens) (UniProt P03372). In words: qHTS assay for small molecule agonists of estrogen receptor alpha signaling (AID 588514).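 Further: 0% = vehicle only and 100% = reference agonist; nearly all actives have a fitted effect of over 70% in size.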 The following applies: ER-alpha-UAS-bla HEK293, beta-lactamase ratio, 18 h; series mostly up to 76.8 µM. The method, boiled down: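 ER-alpha-UAS-bla GripTite HEK 293 cells in medium with 2% charcoal/dextran-treated FBS were treated with compound titrations at 37 C for 18 hrs; beta-lactamase reporter read by CCF4 fluorescence after 2 hrs at RT.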

Assay [5] can be described thus: qHTS assay for small molecule antagonists of peroxisome proliferator-activated receptor delta signaling (AID 588535; active means well fitted inhibition curve with a large enough effect in the signal ratio, with a control signal flat, not every such curve was filed as active; the % refers to the signal ratio; further: potency means the concentration at half of the fitted maximal effect;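 on max response: cells co-treated with a PPAR-delta agonist as stimulator during compound exposure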). The following applies: HEK293T PPARd-UAS-bla, beta-lactamase FRET ratio, 18 h; 460 nm channel. The method, boiled down: (§1)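 Cell-based beta-lactamase assay in antagonist mode: 4000 HEK293T PPAR-delta-UAS-bla cells per well, 5 hr preincubation then 18 hr compound incubation at 37 C. IC50 obtained by Hill equation fitting.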

The target of assay [6] is Peroxisome proliferator-activated receptor delta (Homo sapiens) (UniProt Q03181). The assay is described as above. The note with it: HEK293T PPARd-UAS-bla, beta-lactamase FRET ratio, 18 h; series mostly up to 76.7 µM. The method, boiled down: as §1
In assay [7] the target is Vitamin D3 receptor (Homo sapiens) (UniProt P11473). Briefly: qHTS assay for small molecule antagonists of vitamin D receptor signaling (AID 588541).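 Further: receptor activated by calcitriol during compound treatment; on the % scale 0 is the no-effect control and ±100 the full control effect.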 The note with it: HEK293T VDR-UAS-bla, beta-lactamase ratio, antagonist mode; series mostly up to 76.7 µM. The method in brief: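 Antagonist-mode beta-lactamase reporter assay: HEK293T VDR-UAS-bla cells were exposed to titrated compound alongside 1-alpha,25-dihydroxyvitamin D3 at 3 nM final for 16 h. Values were normalized to the 50 nM agonist control and DMSO basal, with IC50 and efficacy from Hill equation fits.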

Assay [8] deals with DNA dC->dU-editing enzyme APOBEC-3G (Homo sapiens) (UniProt Q9HC16). Briefly: qHTS for inhibitors of Vif-A3G interactions: Validation (AID 588379; active means well fitted inhibition curve with a large enough effect; further: 0% is about no effect). The following applies: Vif-A3G protein interaction assay; series mostly up to 46.1 µM. The method in brief:
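HeLa cells stably expressing Vif and A3G-eYFP, 700 cells/well, incubated overnight at 37 deg C, then exposed to compound overnight at 37 deg C. Inhibition of Vif-mediated degradation read as increased yellow fluorescence (Ex 488/Em 500-530) by laser-scanning cytometry.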

Assay [9] addresses Estrogen receptor (Homo sapiens) (UniProt P03372). Briefly: qHTS assay for small molecule antagonists of estrogen receptor alpha signaling (AID 588513; active means well fitted curve in the direction sought with a large enough effect in the signal ratio, with a control signal flat, not every such curve was filed as active; the % refers to the signal ratio; further: on the % scale 0 is the no-effect control and ±100 the full control effect). The note with it: ER-alpha-UAS-bla HEK293, beta-lactamase ratio, antagonist mode; series mostly up to 76.9 µM. The method in brief: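 Antagonist mode: inhibition of 0.5 nM 17-beta-estradiol-driven beta-lactamase reporter in HEK 293 ER-alpha-UAS-bla cells, 18 h at 37C, CCF4 readout after 2 h at RT. Normalised to estradiol and DMSO; titration fitted to Hill.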

Assay [10] has as its target Peroxisome proliferator-activated receptor delta (Homo sapiens) (UniProt Q03181). In words: qHTS assay for small molecule agonists of peroxisome proliferator-activated receptor delta signaling (AID 588534).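 Further: 0% = DMSO basal wells and 100% = positive control agonist at 10 µM.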 The note with it: HEK293T PPARdelta-UAS-bla, beta-lactamase ratio, 18 h; series mostly up to 76.7 µM. The method, boiled down: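 Cell-based beta-lactamase reporter assay run in agonist mode: cells seeded and incubated 5 hrs at 37 C, compounds added and incubated 18 hrs at 37 C. CCF4 dye fluorescence read after 2 hrs at RT; EC50 and efficacy from Hill fits.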

The target in assay [11] is Peroxisome proliferator-activated receptor gamma (Homo sapiens) (UniProt P37231). In words: qHTS assay for small molecule agonists of peroxisome proliferator-activated receptor gamma signaling (AID 588536; active means well fitted curve in the direction sought with a large enough effect in the signal ratio, with a control signal flat, not every such curve was filed as active; the % refers to the signal ratio;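 further: 0% = DMSO basal wells and 100% = rosiglitazone at 2 µM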). The note with it: HEK293 PPARg-UAS-bla, beta-lactamase ratio, 16 h, percent of rosiglitazone response, DMSO as zero; series mostly up to 76.7 µM. The method, boiled down:
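HEK293 UAS-bla reporter line, 1% charcoal/dextran FBS; titration, 16 h, 37 C; CCF4 loading 2 h RT; fluorescence 460/530 nm. Normalized to rosiglitazone 2 uM = 100%, DMSO = 0%.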

For assay [12] the target is unchanged. In words: qHTS assay for small molecule antagonists of peroxisome proliferator-activated receptor gamma signaling (AID 588537; active means well fitted inhibition curve with a large enough effect in the signal ratio, with a control signal flat, not every such curve was filed as active; the % refers to the signal ratio; further: potency means the concentration at half of the fitted maximal effect). The following applies: HEK293 PPARg-UAS-bla, beta-lactamase ratio, antagonist mode; series mostly up to 76.8 µM. The method in brief:
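Inhibitors of agonist-stimulated UAS-bla reporter activity were sought in HEK293 cells; rosiglitazone (50 nM) defined full signal and DMSO baseline. Curves fitted to Hill model gave IC50 and efficacy.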

Assay [13] concerns the target Bile acid receptor (Homo sapiens) (UniProt Q96RI1). In words: qHTS assay for small molecule agonists of farnesoid X receptor signaling (AID 588527).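 Further: 0% = vehicle basal and 100% = reference agonist.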 The note with it: HEK293T FXR-UAS-bla, beta-lactamase ratio, 16 h; stronger effect = higher value. The method, boiled down:
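Quantitative HTS used FXR-UAS-bla HEK293T cells with 16 h compound incubation at 37 C. EC50 values came from concentration-response curves normalized to chenodeoxycholic acid.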

Assay [14] has the same target. Briefly: qHTS assay for small molecule antagonists of farnesoid X receptor signaling (AID 588526). Further: on the % scale 0 is the no-effect control and ±100 the full control effect. The following applies: HEK293T FXR-UAS-bla, beta-lactamase ratio, antagonist mode; series mostly up to 76.7 µM. The method, boiled down:
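Beta-lactamase reporter antagonist mode: HEK293T FXR-UAS-bla cells, titrated compound, CDCA stimulation, 16 h 37 C, CCF4 dye 2 h RT. Data normalized to CDCA 50 uM and DMSO; Hill-fit IC50.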

Molecules are shown by their SMILES. Values joined by “and” are separate entries in the source; they are usually repeats but may differ in a detail not shown here. Equal values may be shown once. Records with an inconclusive call do not appear. Active and inactive are the calls of the source. Unless noted, the call rests on the fitted dose curve.

Sequence of Peroxisome proliferator-activated receptor delta (Homo sapiens) (Q03181 whole entry, looked up): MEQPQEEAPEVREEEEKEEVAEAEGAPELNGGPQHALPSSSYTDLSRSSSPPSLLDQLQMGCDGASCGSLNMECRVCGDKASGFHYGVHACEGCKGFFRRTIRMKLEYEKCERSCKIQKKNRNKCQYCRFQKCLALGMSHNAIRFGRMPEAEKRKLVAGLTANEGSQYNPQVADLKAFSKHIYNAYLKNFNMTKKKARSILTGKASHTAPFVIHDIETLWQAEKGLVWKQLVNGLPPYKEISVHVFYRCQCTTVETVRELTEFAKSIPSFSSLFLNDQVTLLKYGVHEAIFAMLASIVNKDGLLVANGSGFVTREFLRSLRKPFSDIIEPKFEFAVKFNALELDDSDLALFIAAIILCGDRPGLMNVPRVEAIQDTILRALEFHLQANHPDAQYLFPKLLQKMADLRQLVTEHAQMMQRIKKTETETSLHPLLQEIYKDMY
Sequence of Glucocorticoid receptor (Homo sapiens) (P04150 whole entry, looked up): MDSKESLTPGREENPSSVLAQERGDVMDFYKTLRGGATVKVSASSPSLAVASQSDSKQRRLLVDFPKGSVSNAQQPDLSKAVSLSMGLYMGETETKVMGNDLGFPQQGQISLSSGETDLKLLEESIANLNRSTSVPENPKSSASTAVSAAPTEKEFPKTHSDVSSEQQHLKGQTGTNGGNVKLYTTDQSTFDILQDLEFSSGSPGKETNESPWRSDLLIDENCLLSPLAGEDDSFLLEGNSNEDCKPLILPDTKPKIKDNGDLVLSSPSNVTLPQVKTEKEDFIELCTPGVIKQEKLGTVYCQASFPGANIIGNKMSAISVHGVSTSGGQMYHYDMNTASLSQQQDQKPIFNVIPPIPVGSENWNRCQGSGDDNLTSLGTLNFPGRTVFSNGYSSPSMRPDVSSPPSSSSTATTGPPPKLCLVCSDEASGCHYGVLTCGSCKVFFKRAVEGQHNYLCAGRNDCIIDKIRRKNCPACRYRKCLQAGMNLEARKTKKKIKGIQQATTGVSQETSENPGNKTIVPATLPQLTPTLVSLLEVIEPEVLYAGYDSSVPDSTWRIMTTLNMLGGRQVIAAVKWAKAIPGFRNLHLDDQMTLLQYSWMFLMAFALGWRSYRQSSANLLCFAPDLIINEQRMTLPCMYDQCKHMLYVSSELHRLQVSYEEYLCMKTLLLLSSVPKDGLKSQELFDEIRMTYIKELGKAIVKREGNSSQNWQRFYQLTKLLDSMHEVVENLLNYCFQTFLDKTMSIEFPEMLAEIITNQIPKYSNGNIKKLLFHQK
Sequence of Peroxisome proliferator-activated receptor gamma (Homo sapiens) (P37231 whole entry, looked up): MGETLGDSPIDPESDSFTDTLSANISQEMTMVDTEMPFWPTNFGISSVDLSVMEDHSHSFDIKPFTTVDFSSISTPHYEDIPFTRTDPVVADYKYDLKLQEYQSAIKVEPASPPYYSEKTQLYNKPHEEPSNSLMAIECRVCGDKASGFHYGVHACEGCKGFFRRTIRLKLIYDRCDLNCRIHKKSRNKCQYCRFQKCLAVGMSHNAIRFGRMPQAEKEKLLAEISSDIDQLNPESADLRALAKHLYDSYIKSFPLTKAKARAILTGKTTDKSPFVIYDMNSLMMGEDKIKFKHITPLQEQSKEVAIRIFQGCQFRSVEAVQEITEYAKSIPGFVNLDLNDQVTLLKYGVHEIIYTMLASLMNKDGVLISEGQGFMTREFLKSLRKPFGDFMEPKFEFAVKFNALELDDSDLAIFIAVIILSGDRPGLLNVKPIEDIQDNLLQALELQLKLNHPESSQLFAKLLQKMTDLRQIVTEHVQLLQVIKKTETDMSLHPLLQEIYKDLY
Sequence of Bile acid receptor (Homo sapiens) (Q96RI1 whole entry, looked up): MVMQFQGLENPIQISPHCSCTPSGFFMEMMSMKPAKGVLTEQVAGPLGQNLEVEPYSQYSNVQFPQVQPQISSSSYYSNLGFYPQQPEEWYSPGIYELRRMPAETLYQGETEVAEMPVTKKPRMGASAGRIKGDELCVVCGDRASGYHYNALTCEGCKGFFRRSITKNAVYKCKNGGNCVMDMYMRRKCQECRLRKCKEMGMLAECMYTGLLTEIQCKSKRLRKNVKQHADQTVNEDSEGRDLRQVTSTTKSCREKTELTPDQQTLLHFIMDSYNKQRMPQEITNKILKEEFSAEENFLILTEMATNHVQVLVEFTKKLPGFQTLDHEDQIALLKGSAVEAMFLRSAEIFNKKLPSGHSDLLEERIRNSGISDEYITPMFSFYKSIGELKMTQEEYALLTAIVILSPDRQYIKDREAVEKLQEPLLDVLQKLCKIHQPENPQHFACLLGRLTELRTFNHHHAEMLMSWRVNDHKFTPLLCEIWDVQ
Sequence of Estrogen receptor (Homo sapiens) (P03372 whole entry, looked up): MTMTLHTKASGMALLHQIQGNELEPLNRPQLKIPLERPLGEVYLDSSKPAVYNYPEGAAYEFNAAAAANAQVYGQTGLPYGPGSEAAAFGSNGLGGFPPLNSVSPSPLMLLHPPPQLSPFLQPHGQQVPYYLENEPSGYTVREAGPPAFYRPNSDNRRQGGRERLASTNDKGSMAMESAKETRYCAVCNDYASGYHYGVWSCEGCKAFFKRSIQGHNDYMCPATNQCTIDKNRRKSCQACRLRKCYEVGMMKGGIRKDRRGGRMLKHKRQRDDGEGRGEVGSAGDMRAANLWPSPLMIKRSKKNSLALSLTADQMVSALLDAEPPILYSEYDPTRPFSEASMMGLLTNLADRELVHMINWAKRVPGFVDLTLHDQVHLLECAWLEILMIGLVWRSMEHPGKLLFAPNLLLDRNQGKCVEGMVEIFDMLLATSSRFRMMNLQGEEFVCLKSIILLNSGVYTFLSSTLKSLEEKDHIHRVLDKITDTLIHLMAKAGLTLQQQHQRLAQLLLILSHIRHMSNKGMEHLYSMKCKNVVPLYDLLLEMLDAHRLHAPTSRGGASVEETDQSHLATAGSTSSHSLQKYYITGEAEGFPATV
Sequence of Ubiquitin carboxyl-terminal hydrolase 1 (Homo sapiens) (O94782 whole entry, looked up): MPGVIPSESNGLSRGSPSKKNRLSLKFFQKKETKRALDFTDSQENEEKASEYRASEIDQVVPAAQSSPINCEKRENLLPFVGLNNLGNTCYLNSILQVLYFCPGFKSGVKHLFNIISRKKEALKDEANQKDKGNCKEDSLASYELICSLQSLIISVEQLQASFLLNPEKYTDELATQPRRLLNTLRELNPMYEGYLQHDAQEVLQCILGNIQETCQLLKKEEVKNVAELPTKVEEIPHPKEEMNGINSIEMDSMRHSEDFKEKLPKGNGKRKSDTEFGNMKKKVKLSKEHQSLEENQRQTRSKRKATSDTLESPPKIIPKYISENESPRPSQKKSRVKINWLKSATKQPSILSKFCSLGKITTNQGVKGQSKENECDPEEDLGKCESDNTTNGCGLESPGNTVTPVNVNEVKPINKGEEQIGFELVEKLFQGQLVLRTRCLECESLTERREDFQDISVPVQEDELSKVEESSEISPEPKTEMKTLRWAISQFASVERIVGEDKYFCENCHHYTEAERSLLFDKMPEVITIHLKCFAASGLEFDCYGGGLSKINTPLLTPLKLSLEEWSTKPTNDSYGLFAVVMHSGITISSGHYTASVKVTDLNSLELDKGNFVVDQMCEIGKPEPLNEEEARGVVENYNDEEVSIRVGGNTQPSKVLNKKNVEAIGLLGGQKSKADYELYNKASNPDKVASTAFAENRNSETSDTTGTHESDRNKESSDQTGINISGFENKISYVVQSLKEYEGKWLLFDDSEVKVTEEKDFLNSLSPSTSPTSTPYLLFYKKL
Sequence of Vitamin D3 receptor (Homo sapiens) (P11473 whole entry, looked up): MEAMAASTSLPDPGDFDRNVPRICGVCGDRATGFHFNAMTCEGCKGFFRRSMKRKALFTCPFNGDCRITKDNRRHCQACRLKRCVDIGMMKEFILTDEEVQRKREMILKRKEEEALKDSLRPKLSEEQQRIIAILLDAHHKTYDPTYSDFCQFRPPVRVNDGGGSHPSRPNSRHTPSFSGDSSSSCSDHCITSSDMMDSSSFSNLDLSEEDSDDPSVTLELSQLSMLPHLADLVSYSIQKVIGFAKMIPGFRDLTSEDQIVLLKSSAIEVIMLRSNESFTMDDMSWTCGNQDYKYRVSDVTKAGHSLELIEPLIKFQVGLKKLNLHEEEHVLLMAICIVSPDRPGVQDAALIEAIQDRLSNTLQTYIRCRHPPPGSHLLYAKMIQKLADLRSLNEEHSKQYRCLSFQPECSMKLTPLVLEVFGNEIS
Sequence of DNA dC->dU-editing enzyme APOBEC-3G (Homo sapiens) (Q9HC16 whole entry, looked up): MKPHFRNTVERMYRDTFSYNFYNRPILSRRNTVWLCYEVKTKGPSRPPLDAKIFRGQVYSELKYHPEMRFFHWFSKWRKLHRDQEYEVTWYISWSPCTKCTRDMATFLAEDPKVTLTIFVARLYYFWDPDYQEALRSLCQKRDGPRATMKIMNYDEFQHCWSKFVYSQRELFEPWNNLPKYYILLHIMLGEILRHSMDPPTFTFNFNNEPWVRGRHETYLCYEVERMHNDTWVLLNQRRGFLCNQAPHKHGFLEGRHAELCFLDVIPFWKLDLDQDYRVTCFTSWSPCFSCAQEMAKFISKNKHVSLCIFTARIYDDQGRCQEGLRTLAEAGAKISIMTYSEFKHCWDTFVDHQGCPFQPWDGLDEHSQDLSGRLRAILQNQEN

For `COP(=O)(OC)C(O)C(Cl)(Cl)Cl` (stereo unspecified), the Potency result in assay [1] was “inactive”. Also, the activation in [2] is 3.67% (inactive). Moreover, the result in assay [3] was inactive.

Consider `Cc1ccc(N=CN(C)C=Nc2ccc(C)cc2C)c(C)c1`, for which the Potency result in assay [1] and in assay [4] was “inactive” throughout. Besides, the activation in assay [2] was 6.83% (inactive). Moreover, in assay [3], the result was inactive.

For `C=CCOC(Cn1ccnc1)c1ccc(Cl)cc1Cl` (stereo unspecified), the Potency result in assay [1] and in assay [6] was “inactive” throughout. The activation in assay [2] is -7.13% (inactive) and -8.27% (inactive). Also, in [5], the max response was -52.6% and -29.4%. Also, the outcome in [7] and in assay [3] was inactive.

In the case of `NCc1cccnc1`, the Potency result in [1] was “inactive”.

For `COc1ccc(CN2CCNCC2)c(OC)c1OC`, the Potency result in [1] was “inactive”.

Consider `CN(C)CC/C=C1\c2ccccc2Sc2ccc(Cl)cc21`, for which the Potency entry in assay [1] is “inactive”.

With `CCOC(=O)NC(O)C(Cl)(Cl)Cl` (stereo unspecified), the Potency entry in assay [1] is “inactive”.

For `CN1CCc2cc(Cl)c(O)cc2[C@H]2c3ccccc3CC[C@@H]21`, in assay [1], the Potency result is “inactive”.

As to `c1ccc2nc(N3CCNCC3)ccc2c1`, in assay [1], the Potency result is “inactive”. Moreover, the molecule was classed as inactive in [8].

In the case of `O=c1n(Cl)c(=O)n(Cl)c(=O)n1Cl`, the Potency result in [1], in assay [9] and in assay [12] was “inactive” each time. Moreover, the activation in [2] was 0.274% (inactive). Further, the result in [10], in assay [11], in assay [7] and in assay [3] was inactive.

On to `CCN(CC)CCOC(=O)C(C)(c1ccccc1)c1ccccc1`, for which the Potency entry in assay [1] is “inactive”.

As for `CC(Cc1ccccc1)NCc1ccccc1Cl` (stereo unspecified), the Potency entry in [1] was “inactive”.

As for `CCC1(CC)C(=O)NC(=O)NC1=O`, in assay [1], the Potency result was “inactive”.

Take `CCCCCCCCC(=O)NCc1ccc(O)c(OC)c1`: the Potency entry in [1], in [9] and in assay [6] was “inactive” throughout. In addition, the outcome in [10], in [11], in [7] and in assay [3] was inactive. Moreover, the max response in [5] is 11.4%.

For `CC[n+]1c(-c2ccccc2)c2cc(N)ccc2c2ccc(N)cc21`, the Potency in assay [1] was 39.8 µM (active); in assay [6] it was 31.6 µM (active). Also, in assay [4], the Potency entry is “inactive”. In assay [13], the activation was 9.69% (inactive). For the same molecule, the result in assay [10] and in assay [3] was inactive. For the same molecule, the max response in assay [5] was -102%.

As for `CCN1CCCC(OC(=O)C(c2ccccc2)c2ccccc2)C1` (stereo unspecified), the Potency entry in assay [1] is “inactive”.

For the molecule `OC(O)C(Cl)(Cl)Cl`, the Potency entry in assay [1] was “inactive”.

Consider `COCC(=O)N(c1c(C)cccc1C)C(C)C(=O)OC` (stereo unspecified), for which the Potency entry in assay [1], in [9], in [14], in assay [6] and in assay [12] was “inactive” each time. Further, the activation in [13] was 3.52% (inactive). Further, the max response in [5] is -19%. Moreover, the outcome in assay [11], in assay [7] and in assay [3] was inactive.

Regarding `CN1C[C@@H](NS(=O)(=O)N(C)C)C[C@@H]2c3cccc4c3c(cn4C)C[C@H]21`, in [1], the Potency result was “inactive”.

Take `CN(C)C(=S)SSC(=S)N(C)C`: the Potency result in [1], in assay [9], in [4] and in assay [6] was “inactive” each time. For the same molecule, the activation in assay [13] was 3.15% (inactive); in assay [2], 0.667% (inactive) and -2.28% (inactive). Further, the max response in [5] was 11.3%. In addition, in [3], the result was inactive.

For `c1cc2c(c(N3CCNCC3)c1)OCCO2`, the Potency result in assay [1] was “inactive”.

With `C[C@H](N)[C@H](O)c1ccc(O)c(O)c1`, in assay [1], the Potency entry was “inactive”.

On to `CC(C)(O)C(Cl)(Cl)Cl`, for which the Potency result in [1] is “inactive”.

As to `ClC1=C(Cl)C2(Cl)C(CBr)CC1(Cl)C2(Cl)Cl` (stereo unspecified), the Potency entry in [1] is “inactive”.

In the case of `CNC(=O)Oc1cccc2ccccc12`, the Potency result in assay [1], in assay [9], in assay [4], in assay [14] and in assay [6] was “inactive” in each case. Further, the activation in assay [13] is -1.5% (inactive). Besides, in [5], the max response is 25.4%. Besides, the result in [7] and in assay [3] was inactive.

Take `CC(C)C(Br)C(=O)NC(N)=O` (stereo unspecified): in assay [1], the Potency entry is “inactive”.

For `O=C1NCN(c2ccccc2)C12CCN(CCCOc1ccc(F)cc1)CC2`, in assay [1], the Potency result is “inactive”. Also, in [8], the outcome was inactive.

With `CCC1(c2ccccc2)CCC(=O)NC1=O` (stereo unspecified), the Potency entry in assay [1] is “inactive”.

With `COP(=O)(OC)OC=C(Cl)Cl`, the Potency entry in assay [1], in [9], in assay [4] and in assay [6] was “inactive” in each case. Besides, in [5], the max response was 3.66% and 4.74% and -42.4%. Further, in [11], the outcome was inactive.

For the molecule `Oc1ccc(Cl)cc1Cc1cc(Cl)ccc1O`, in assay [12], the Potency was 35.5 µM (active).

Take `O=C(NC(=O)c1c(F)cccc1F)Nc1cc(Cl)c(OC(F)(F)C(F)C(F)(F)F)cc1Cl` (stereo unspecified): the Potency entry in [12] is “inactive”. Also, the outcome in [7] and in [3] was inactive.

`COP(=S)(OC)Oc1ccc(Sc2ccc(OP(=S)(OC)OC)cc2)cc1`: in assay [7], the result was inactive.

Consider `CCC(=O)O[C@H]1CC[C@H]2[C@@H]3CCC4=CC(=O)CC[C@]4(C)[C@H]3CC[C@]12C`, for which the result in [3] was inactive.
